Whole data set: some 110,000 compounds, median “z-score” near -0.1, cut for the highest 2% near 2. The list comes from a sample in which the highest values are over-represented; it also holds similar structures and randomly drawn compounds. Activity calls are given as the source filed them.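 The calls were made as follows: active = z-score in the third read window above 3 or below -3; inactive = the rest.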
target: Metabotropic glutamate receptor 8 (Rattus norvegicus) (UniProt P70579); assay: rat mGluR8 modulators via GIRK flux, primary screen, cell-based, thallium flux, HTS (AID 488969); settings: HEK293 rat mGluR8, GIRK (G protein-gated inwardly rectifying potassium channel) thallium flux, FluoZin2; at 10 µM; stronger effect = higher value; submaximal glutamate (EC20) added with thallium
Sequence (P70579 whole entry, looked up): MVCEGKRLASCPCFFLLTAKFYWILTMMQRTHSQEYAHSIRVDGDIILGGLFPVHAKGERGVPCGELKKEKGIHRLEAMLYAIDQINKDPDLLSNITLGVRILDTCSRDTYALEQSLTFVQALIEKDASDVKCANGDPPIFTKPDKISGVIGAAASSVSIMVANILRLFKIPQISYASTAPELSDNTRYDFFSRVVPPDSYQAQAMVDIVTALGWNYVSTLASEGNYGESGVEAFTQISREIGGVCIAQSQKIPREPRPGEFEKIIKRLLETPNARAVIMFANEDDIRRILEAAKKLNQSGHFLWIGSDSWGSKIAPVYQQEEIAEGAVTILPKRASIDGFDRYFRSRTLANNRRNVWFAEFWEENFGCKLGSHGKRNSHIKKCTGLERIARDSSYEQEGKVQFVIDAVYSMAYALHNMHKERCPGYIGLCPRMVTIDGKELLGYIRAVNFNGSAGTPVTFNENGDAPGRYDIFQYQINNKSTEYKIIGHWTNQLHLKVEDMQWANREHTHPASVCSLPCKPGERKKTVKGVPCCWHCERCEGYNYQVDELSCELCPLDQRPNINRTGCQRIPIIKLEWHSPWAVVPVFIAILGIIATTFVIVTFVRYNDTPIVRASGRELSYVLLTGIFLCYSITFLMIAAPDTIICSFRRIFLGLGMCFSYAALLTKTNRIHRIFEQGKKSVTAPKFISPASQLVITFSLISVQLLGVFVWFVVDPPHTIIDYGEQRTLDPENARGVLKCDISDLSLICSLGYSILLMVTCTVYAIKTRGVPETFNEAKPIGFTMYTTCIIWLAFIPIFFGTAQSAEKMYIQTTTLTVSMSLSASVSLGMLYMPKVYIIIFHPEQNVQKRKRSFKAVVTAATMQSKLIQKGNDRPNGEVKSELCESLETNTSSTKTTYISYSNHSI

In order of rising z-score:
1. CCCCn1c(SCC(=O)N2CCC(C)CC2)nc2ccsc2c1=O  -1.86
2. COc1ccc2occ(C(C)=O)c2c1  -1.2
3. Cc1[nH]n2c(=O)cc(C(C)C)nc2c1-c1ccccc1  -0.963
4. CCOc1ccc(-n2c(=S)sc3c(=O)[nH]c(SCC(=O)NC(C)CC)nc32)cc1 (stereo unspecified)  -0.859
5. O=Cc1cn(CC(=O)N2CCOCC2)c2ccccc12  -0.773
6. Cc1ccc(Cn2nnc3c(=O)[nH]c(C4CCN(C(=O)c5cccs5)CC4)nc32)cc1  -0.73
7. CCCc1cc(=O)[nH]c(SCC(=O)N(Cc2ccccc2)C(C)C)n1  -0.715
8. Cc1noc(C)c1C(=O)N1CCN(C(=O)c2sc3cc(Cl)ccc3c2Cl)CC1  -0.676
9. Cc1cc(=O)n2[nH]c(C)c(-c3ccccc3)c2n1  -0.675
10. Cc1ccc(/C=C/S(=O)(=O)N2CCC(C(=O)O)CC2)cc1  -0.628
11. Cc1cc(C(F)F)n2ncc(C(=O)NCCc3ccc(Cl)cc3)c2n1  -0.612
12. O=C(NCC(c1cccs1)N1CCOCC1)c1ccccc1NS(=O)(=O)c1ccc(Cl)c([N+](=O)[O-])c1 (stereo unspecified)  -0.572
13. COc1ccccc1N1CCN(C(=O)Cn2c(=O)[nH]c3ccsc3c2=O)CC1  -0.563
14. O=C(Nc1cccnc1)c1cc(-c2ccccc2)on1  -0.466
15. O=C(c1ccccc1)c1ccc(OCCCCN2CCCCC2)cc1  -0.455
16. CCCOc1c(OC)cc(Cl)cc1C1NC(=O)NC(C)=C1C(=O)NCc1ccccc1 (stereo unspecified)  -0.431
17. COc1ccc(Sc2cc(C(F)(F)F)nc(-c3ccccn3)n2)cc1  -0.417
18. CCOC(=O)c1cnc2c(C)cc(C)cc2c1Nc1ccc(S(=O)(=O)Nc2ncccn2)cc1  -0.378
19. N/C(=N\OC(=O)c1ccc(Br)cc1)c1ccccc1  -0.37
20. COc1ccccc1Nc1nnc(C)c(=O)[nH]1  -0.361
21. CC(C)NC(=O)CSCc1c(Cl)cccc1Cl  -0.342
22. Cc1ccn2c(NC3CCCCC3)c(C)nc2c1  -0.312
23. O=C(C[n+]1cc(-c2ccccc2)n2c1CCC2)N1c2ccccc2Sc2ccccc21  -0.288
24. CCN(CC)c1ccc(NC(=O)CN2CCN(S(=O)(=O)c3cc(Cl)ccc3OC)CC2)cc1  -0.269
25. Cc1ccc(-c2nnc(-c3ccccc3)o2)cc1  -0.254
26. CC1CCN(Cc2nnnn2-c2cccc([N+](=O)[O-])c2)CC1  -0.243
27. Cc1cccc(C(=O)Nc2nnc(SCC(=O)Nc3ccc4c(c3)oc3ccccc34)s2)c1  -0.242
28. Cc1ccc(-c2nn(CC(=O)Nc3ccc4c(c3)nc3n4CCOC3)c(=O)c3ccccc23)cc1  -0.236
29. CC(C)OCC(O)CCc1n[nH]c(=S)n1-c1ccccc1 (stereo unspecified)  -0.224
30. CCOC(=O)Cn1c(=O)oc2cc(S(=O)(=O)Nc3c(C)cc(C)cc3C)ccc21  -0.223
31. COC(=O)c1ccccc1Oc1nc(Cl)cc(OC)n1  -0.22
32. CC(C)OC(=O)c1cccnc1N1CCN(c2ccc(F)cc2)CC1  -0.216
33. COC(=O)C1CCN(S(C)(=O)=O)CC1  -0.211
34. NC(=O)C(c1ncc(C(F)(F)F)cc1Cl)c1c(Cl)cccc1Cl (stereo unspecified)  -0.197
35. CCOC(=O)c1c(NC(=O)CCN2C(=O)c3ccccc3C2=O)sc(C(=O)OC(C)C)c1C  -0.193
36. CCOC(=O)c1cnc2c(C)c(C)ccc2c1Nc1ccc(S(=O)(=O)Nc2ncccn2)cc1  -0.177
37. CC1CCCCC1NC(=O)COn1nnc2ccc(Cl)cc21 (stereo unspecified)  -0.171
38. CCOC(=O)Cn1c(=O)oc2cc(S(=O)(=O)NCCc3ccc(C)cc3)ccc21  -0.171
39. CCn1c(SCc2ccc(Cl)cc2Cl)nc2nc3c(cc2c1=O)CCCC3  -0.163
40. CCN1CCN(CCCCSc2ccccc2)CC1  -0.152
41. CCOC(=O)N1CCN(c2nnnn2-c2ccccc2)CC1  -0.14
42. Nc1nc(-c2cccnc2)nn1C(=O)COc1ccccc1  -0.135
43. Cc1ccc(S(=O)(=O)N2CCOCC2)cc1NC(=O)COC(=O)CSc1ccc(Br)cc1C  -0.132
44. C/C(N)=C(/C#N)C(=O)CSc1nnc(Nc2ccccc2C)s1  -0.126
45. COc1ccc(OC)c(Nc2ccc(Nc3cc(OC)ccc3OC)nn2)c1  -0.125
46. CSCCNC(=O)c1ccc(C(C)(C)C)cc1  -0.121
47. COc1cc(OC)c(C2C(C(=O)N3CCOCC3)=C(C)NC3=C2C(=O)CC(C)(C)C3)cc1OC (stereo unspecified)  -0.103
48. S=C(NCCN1CCOCC1)Nc1ccc(Cl)cc1  -0.102
49. CCc1ccccc1NC(=S)NCc1ccc2c(c1)OCO2  -0.0875
50. CC(C)Oc1ccc(OCCCN2CCCCCC2)cc1  -0.0757
51. O=C(NC(C(=O)O)c1ccccc1)c1ccc(S(=O)(=O)N2CCOCC2)cc1 (stereo unspecified)  -0.0595
52. Cc1ccccc1OCc1nc2ccccc2c(=O)n1/N=C/c1cccc([N+](=O)[O-])c1  -0.0563
53. Cc1ccc(OCCCNC2CCCC2)cc1  -0.0441
54. COc1ccc(CCNC(=S)Nc2ccc(C)cc2C)cc1  -0.0431
55. CSc1nnc(Nc2ccccc2C)s1  -0.0316
56. O=C(c1ccccc1)c1ccc(OCCCN2CCCC2)cc1  -0.0127
57. Cc1cccc(C)c1Oc1nc(-c2ccccc2)ncc1S(=O)(=O)c1ccccc1  -0.0101
58. CCOC(=O)CSc1nc(-c2ccc3c(c2)OCO3)ccc1C#N  -0.00752
59. CC(NC(=O)C1CCCCC1)C(=O)NC1=NCCS1 (stereo unspecified)  0.00509
60. O=C(c1cnccn1)N(c1ccccc1)C1(C(=O)NC2CCCC2)CCCCC1  0.00523
61. Cc1cccc(-n2c(-c3csc(C)c3C)n[nH]c2=S)c1  0.00757
62. CC(C)(C)C(=O)Nc1cc(NC(=O)C(C)(C)C)cc(C(=O)Nc2cc(C(=O)O)cc(C(=O)O)c2)c1  0.00761
63. CCc1cc2c(N[C@@H](C)C(=O)O)ncnc2s1  0.00833
64. c1ccc(OCCCN2CCCC2)cc1  0.00842
65. CCCCNS(=O)(=O)c1ccc2c(c1)oc(=O)n2CC(=O)OCC  0.0209
66. CC1(C)Cc2[nH]c(=O)c(C#N)cc2CS1  0.0257
67. CCOc1ccc(OCCNC2CCCC2)cc1  0.0455
68. CCn1ncc(Cl)c1C(=O)Nc1cc(Cl)ccc1Cl  0.0474
69. O=C(C[n+]1cc(-c2ccc(Cl)c(Cl)c2)n2c1CCC2)OCc1ccccc1  0.0701
70. COc1cccc(-c2cc(C(=O)Nc3cnn(Cc4ccccc4C)c3)no2)c1  0.0739
71. O=C(Nc1cnn(C23CC4CC(CC(C4)C2)C3)c1)c1cc(-c2ccccc2)on1  0.107
72. Cc1nn(CC(=O)OCC(=O)Nc2ccccc2[N+](=O)[O-])c(C)c1[N+](=O)[O-]  0.113
73. N/C(=N\OC(=O)CCc1ccccc1)c1ccc(Br)cc1  0.12
74. CC1CN(CC(=O)c2c(N)n(Cc3ccccc3)c(=O)n(C)c2=O)CC(C)O1 (stereo unspecified)  0.178
75. N#C/C(=N\Nc1ccc(Cl)cc1)C(=N)N1CCCCC1  0.186
76. Cc1cccc(-n2c(-c3csc(C)c3)n[nH]c2=S)c1  0.189
77. COc1ccc2occ(C(=O)c3cccs3)c2c1  0.191
78. O=C1c2ccccc2OC2(C=Cc3ccccc3O2)N1Cc1ccccc1 (stereo unspecified)  0.198
79. CCOc1ccccc1CNC(=O)CCNC(=O)Cn1ccc2ccccc2c1=O  0.269
80. c1ccc(COc2ccc(OCCCN3CCCC3)cc2)cc1  0.306
81. CCN(CC)c1ccc(NS(=O)(=O)c2ccc3c(c2)oc(=O)n3C)c(C)c1  0.308
82. COc1ccc(OCCCN2CCCC(C)C2)cc1 (stereo unspecified)  0.314
83. CC1CCN(CCCOc2ccc(OCc3ccccc3)cc2)CC1  0.441
84. CC(C)c1nc2ccccn2c1NC1CCCCC1  0.45
85. O=C(NCC(c1cccnc1)N1CCN(c2ccccc2F)CC1)c1cccc(Cl)c1 (stereo unspecified)  0.459
86. CC(=O)Nc1cccc(C(=O)OC(C(=O)c2ccc(C)cc2)c2ccccc2)c1 (stereo unspecified)  0.508
87. c1ccc(COc2ccc(OCCCCN3CCCC3)cc2)cc1  0.565
88. Cc1ccccc1-n1c(-c2csc3ccccc23)n[nH]c1=S  0.627
89. CCc1cc(-c2n[nH]c(=S)n2-c2cccc(C)c2)cs1  0.65
90. Cc1ccc(-c2cc(C(=O)Nc3cnn(C(C)C)c3)no2)cc1  0.74
91. CN1CCN(CCCNC(=O)c2ccc3c(c2)N(Cc2ccccc2)CCS3)CC1  0.775
92. Cc1nc2ccc(NC3=NCCCCC3)cc2s1  0.806
93. Cc1ccc(-c2nnc(Nc3ccccc3)o2)cc1  1.1
94. O=C(c1ccccc1)c1ccc(OCCCN2CCCCC2)cc1  1.54
95. CN1CC2=Cc3ccccc3OC23Oc2ccccc2C=C3C1  2.01
96. c1ccc(COc2ccc(OCCCNC3CCCC3)cc2)cc1  2.46
97. CC1CCN(CCCCOc2ccc(C(=O)c3ccccc3)cc2)CC1  2.47
98. Cc1ccn2c(NC3CCCCC3)c(C(C)C)nc2c1  2.52
99. Cc1cccc(-n2c(-c3csc4ccccc34)n[nH]c2=S)c1  2.62
100. CCNc1nnc(-c2ccc(C)cc2)o1  2.74
101. CCOC(=O)Cn1c(=O)oc2cc(S(=O)(=O)Nc3ccc(N(CC)CC)cc3C)ccc21  2.74
102. c1ccc(COc2ccc(OCCCCN3CCCCC3)cc2)cc1  2.79
103. COc1ccccc1Nc1ccc(Nc2ccccc2OC)nn1  2.82
104. Cc1cccc(-n2c(-c3csc(C(C)C)c3)n[nH]c2=S)c1  2.87
105. c1ccc(COc2ccc(OCCCN3CCCCC3)cc2)cc1  2.89
106. N/C(=N\OC(=O)Cc1ccccc1)c1ccc(Br)cc1  2.92

With `CCOC(=O)c1cnc2c(C)c(Cl)ccc2c1Nc1ccc(S(=O)(=O)Nc2ncccn2)cc1` the z-score was 9.28 (active).
In the case of `COc1ccc(OCCCN2CCCCCC2)cc1`, the z-score is reported as 8.02 (active).
In the case of `CCN1CCN(CCCOc2ccc(-c3ccccc3)cc2)CC1`, the z-score is reported as 4.56 (active).
With `COc1ccc2occ(C(=O)c3ccc(N=C(C)N(C)C)cc3)c2c1` the z-score was 3.46 (active).
In the case of `Cc1[nH]n2c(=O)cc(C(C)(C)C)nc2c1-c1ccccc1`, the z-score is reported as 4.43 (active).
`CCCn1cc(NC(=O)c2cc(-c3ccccc3)on2)cn1` was tested, and the z-score was 13 (active).
With `CC(C)n1cc(NC(=O)c2cc(-c3ccccc3)on2)cn1` the z-score was 16.8 (active).
For `CCCSc1nnc(Nc2ccccc2C)s1`, the z-score was 4.96 (active).
`O=C(C[n+]1cc(-c2ccccc2)n2c1CCC2)OCc1ccccc1` was tested, and the z-score was 5.17 (active).
With `CCOC(=O)Cn1c(=O)oc2cc(S(=O)(=O)NCCCc3ccccc3)ccc21` the z-score was 3.36 (active).

From PubChem BioAssay AID488969 (Vanderbilt High Throughput Screening Facility, 2010)
